Screens (PubChem BioAssay)
DNA Pol III inh – qHTS Assay for Inhibitors of DNA Polymerase III Holoenzyme System | AID 603, 2007 | Potency, µM (series often up to 57.1 µM) | reconstituted DNA polymerase III holoenzyme replication, biochemical | 71,000 compounds, 0.25% hits
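Reconstituted *E. coli* holoenzyme (0.35 nM Pol III, 1 nM beta, 154 nM SSB, 2 nM primase) was preincubated with compound for 15 min at RT. Synthesis on 1.4 nM ssM13Gori ran 35 min, then was stopped with PicoGreen/EDTA and read as dsDNA fluorescence.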
Hsp90 Hop PPI – qHTS Assay for Disrupters of an Hsp90 Co-Chaperone Interaction | AlphaScreen TPR2A-His6 binding biotin-Hsp90 C-terminal peptide | Potency, µM (top dose mostly 57 µM) | 71,000 compounds, 0.44% hits | AID 595, 2007; active = well fitted curve in either direction with a large enough effect; inconclusive = small, poorly fitted or top-dose-only effect, or another doubt
TsaE inh – qHTS Assay for Inhibitors of YjeE | purified YjeE enzyme, qHTS inhibition assay | 71,000 compounds, 0.05% hits | AID 605, 2007 | Potency, µM | tRNA threonylcarbamoyladenosine biosynthesis protein TsaE (Escherichia coli (strain …
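Fluorescence polarization of a BODIPY Texas Red–ADP probe (2 uM) bound to purified YjeE (10 uM) was read after 15 min room-temperature incubation with compounds. Loss of polarization marks inhibitors; ADP serves as titrated control.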
Tau fil binding – qHTS Assay for Tau Filament Binding | Microtubule-associated protein tau (Homo sapiens), P10636 | recombinant tau filaments, thioflavin S fluorescence, 15 h; filaments grown with octadecylsulfate alongside compound | Potency, µM (titrated, usually from 57.1 µM) | 71,000 compounds, 2% hits;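 note: actives lower thioflavin S fluorescence by blocking filaments or displacing dye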
Target sequence (P10636 whole entry, looked up): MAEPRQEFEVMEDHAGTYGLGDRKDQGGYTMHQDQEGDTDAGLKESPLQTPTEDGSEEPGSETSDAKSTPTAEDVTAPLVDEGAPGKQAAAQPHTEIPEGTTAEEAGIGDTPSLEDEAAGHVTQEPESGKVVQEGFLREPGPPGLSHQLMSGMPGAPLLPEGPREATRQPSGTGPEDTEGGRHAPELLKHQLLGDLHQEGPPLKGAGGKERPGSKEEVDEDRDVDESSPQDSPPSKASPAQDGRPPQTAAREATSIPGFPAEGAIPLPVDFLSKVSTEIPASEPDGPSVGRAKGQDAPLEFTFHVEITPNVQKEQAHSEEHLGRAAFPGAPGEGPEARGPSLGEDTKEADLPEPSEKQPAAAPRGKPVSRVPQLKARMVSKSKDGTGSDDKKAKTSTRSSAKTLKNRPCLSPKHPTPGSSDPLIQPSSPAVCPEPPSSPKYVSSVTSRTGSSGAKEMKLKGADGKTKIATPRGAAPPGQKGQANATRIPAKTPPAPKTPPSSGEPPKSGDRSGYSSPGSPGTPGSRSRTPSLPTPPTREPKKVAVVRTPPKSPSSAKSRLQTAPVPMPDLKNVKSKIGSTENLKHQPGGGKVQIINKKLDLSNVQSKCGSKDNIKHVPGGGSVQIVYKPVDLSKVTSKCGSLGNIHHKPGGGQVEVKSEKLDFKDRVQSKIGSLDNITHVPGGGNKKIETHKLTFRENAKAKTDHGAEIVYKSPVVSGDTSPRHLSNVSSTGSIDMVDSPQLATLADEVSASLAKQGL
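Recombinant tau protein (human, 1 uM final) plus 30 uM ODS in HEPES pH 7.4 with NaCl, DTT and thioflavine S. Compound present from the start; fluorescence at 510 nm after 15 h, 37 C.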
15-hLO inh – qHTS Assay for Inhibitors of 15-hLO (15-human lipoxygenase); Polyunsaturated fatty acid lipoxygenase ALOX15 (Homo sapiens), P16050; purified 15hLO-1, xylenol orange hydroperoxide absorbance; 74,000 compounds, 1.4% hits; Potency, µM (titrated, usually from 57.1 µM), usual class: inhibitors; AID 887, 2007; note: nearly all actives have a fitted effect of over 55% in size
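Readout: Fe(III)-xylenol orange absorbance, 573-to-405 nm ratio as reaction progress. Enzyme 40 nM purified human 15hLO-1, substrate 50 uM arachidonic acid, 6 min RT after 15 min compound preincubation; Hepes pH 7.5 buffer with Triton X-100.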
ERK AVP inh – qHTS Assay for Inhibitors of the ERK Signaling Pathway using a Homogeneous Screening Assay; 72,000 compounds, 0.99% hits; HEK293-V1b, vasopressin-stimulated pERK AlphaScreen; Potency, µM (titrated, usually from 57.5 µM), most hits filed as inhibitors; note: nearly all actives have a fitted effect of over 55% in size
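HEK293 cells stably expressing V1b receptor, seeded overnight in 1% FBS, were treated with compounds for 30 min at 37C, then stimulated 5 min with 25 nM vasopressin; phospho-ERK read by AlphaScreen SureFire after lysis.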
Large screens that a line does not name were inactive; ! = repeats disagree. Hits are enriched below; roughly 4.2% of the tested compounds scored in any of these assays. Unless noted, calls come from the whole dose curve; as a rule, active = well fitted curve in the direction sought with a large enough effect; inconclusive = small, poorly fitted or top-dose-only effect, or another doubt; inactive = no such curve, though single readings can be large; an effect the other way counts as inactive or inconclusive.

N#Cc1ccc(CSCC(=O)O)cc1	none
CC(=O)C1=C(C)NC(SCC(=O)c2ccc(Cl)cc2Cl)=C(C#N)C1c1ccco1 (stereo not drawn)	15-hLO inh 12.6µM
CCCSc1nnc2c(n1)OC(c1cccn1C)N(C(C)=O)c1ccccc1-2 (stereo not drawn)	none (no result: DNA Pol III inh, Hsp90 Hop PPI, TsaE inh, Tau fil binding, ERK AVP inh)
COc1ccccc1NC(=O)c1cc(Cl)ccc1NC(=O)c1ccco1	none
Nc1nc2ccccc2[nH]1	none
Cc1ccc2nc(NC(=O)CN(C)S(=O)(=O)c3ccc(Br)s3)sc2c1	15-hLO inh inconclusive, ERK AVP inh 4µM
CCCCCSc1nnc2c(n1)OC(C)N(C(C)=O)c1ccccc1-2 (stereo not drawn)	Tau fil binding 25.1µM, 15-hLO inh inconclusive
COCCn1c(=O)c(-c2cn(C)c3ccccc23)nc2cnc(OCc3ccccc3)nc21	none
CC(=O)C1=C(C)NC(SCC(=O)c2ccc(Cl)cc2)=C(C#N)C1c1ccco1 (stereo not drawn)	15-hLO inh 12.6µM
COc1ccc(NCc2nnc(SCC(=O)Nc3cccc(C)c3)o2)cc1	Tau fil binding 16µM
CN1CCc2cc(NC(=O)Nc3cccnc3)ccc21	none
COCCn1cnc2c(c1=O)c1nc3ccccc3nc1n2/N=C/c1cccc(OC)c1OC	none
COc1ccc(CCn2c(C)cc(C(=O)CSc3nnc(N)s3)c2C)cc1	ERK AVP inh 20µM
CCN(C(=O)CN1CCCc2ccccc21)c1c(N)n(Cc2ccccc2)c(=O)[nH]c1=O	none
O=C(Nc1ccc(Cl)cc1C(=O)Nc1ccccn1)c1ccco1	15-hLO inh 0.16µM
COc1cc(N=c2ssnc2Cl)cc(OC)c1OC	TsaE inh inconclusive, 15-hLO inh 3.2µM
C=C(c1ccc(O)cc1)c1ccc(O)cc1	none
Cc1c[nH]c(=O)n(CCCN2CCN(c3ccccc3OCC(F)(F)F)CC2)c1=O	Tau fil binding inconclusive
C=CCn1cnc2c(c1=O)c1nc3ccccc3nc1n2/N=C/c1cccc(OC)c1	Tau fil binding 3.16µM
O=C(NC1CCCCC1)c1cc2nc(-c3ccco3)cc(C(F)(F)F)n2n1	none
COc1ccc(CNc2nc(-c3cccnc3)nc3ccccc23)c(OC)c1	none
c1cc2c3c(c1)c1c(n3CCNC2)CCCC1	Tau fil binding 31.6µM, 15-hLO inh inconclusive, ERK AVP inh inconclusive
O=C(Nc1ccc(OC(F)(F)F)cc1)C1CCCN(S(=O)(=O)c2cccnc2)C1 (stereo not drawn)	none
C=C(CO)[C@H]1Cc2c(ccc3c(=O)c4c(oc23)COc2cc(OC)c(OC)cc2-4)O1	Tau fil binding 32µM (no result: 15-hLO inh, ERK AVP inh)
CC(C)(Sc1ccc(CCN(CCCCC2CCCCC2)C(=O)NC2CCCCC2)cc1)C(=O)O	Tau fil binding inconclusive, 15-hLO inh inconclusive
CCCCN1C(=O)/C(=C2\SC(N3CCCCC3)=NC2=O)c2ccccc21	Hsp90 Hop PPI inconclusive, ERK AVP inh 25µM
CCc1nc(C)c(C#N)c2cc(OC)c(OC)cc12	Hsp90 Hop PPI inconclusive, ERK AVP inh 25µM
O=C1N=C(N2CCOCC2)S/C1=C1\C(=O)N(Cc2ccccc2)c2ccc(Br)cc21	none
COc1ccc2nc(NS(=O)(=O)c3ccc(NC(C)=O)cc3)sc2c1	Hsp90 Hop PPI inconclusive, ERK AVP inh inconclusive
CCc1c2c(nc3ccc(OC)cc13)OC(C)C2 (stereo not drawn)	none (no result: 15-hLO inh)
CCc1cccc(NC(=O)Cn2cc3c(n2)CCCC3)c1	none
C=C(C)COc1ccc(-c2nc(N)ncc2-c2ccc(OC)cc2)c(O)c1	Tau fil binding 13µM
COc1cc([C@@H]2Oc3cc([C@H]4Oc5cc(O)cc(O)c5C(=O)[C@H]4O)ccc3O[C@H]2CO)ccc1O	Tau fil binding inconclusive, 15-hLO inh 2µM
COC(=O)CN(c1ccc(OC)c(OC)c1)S(C)(=O)=O	none
CN1CCN(c2ncc3nc(-c4ccc(Cl)cc4)c(=O)n(CCC#N)c3n2)CC1	Tau fil binding 3.2µM
COc1ccccc1Nc1nc(N)nc(CN2CCC(Cc3ccccc3)CC2)n1	none
COc1ccc(C(=O)Oc2cccnc2)cc1OC	ERK AVP inh inconclusive
Cc1cnc(CNc2ncncc2-c2cccc(NS(C)(=O)=O)c2)cn1	none
O=C(O)CC[C@@H](NC(=O)c1ccccc1C(=O)O)C(=O)O	none
NC(=O)c1c(NC(=O)CSc2nnc(-c3ccco3)n2-c2ccccc2)sc2c1CCC2	15-hLO inh 25.1µM
O=C(NCc1cccs1)c1cccnc1C(=O)O	none
O=C(Nc1cccc2ccccc12)OC1C=CS(=O)(=O)C1 (stereo not drawn)	Hsp90 Hop PPI inconclusive, ERK AVP inh 10µM
O=C(Nc1ccc2nc3n(c(=O)c2c1)CCCCC3)c1ccccn1	ERK AVP inh inconclusive
COc1ccccc1NC(=O)c1cc2ccc(O)cc2o/c1=N\O	ERK AVP inh 32µM
Cc1ccc(-n2nnnc2SCC(=O)c2cc(C)n(-c3cc(C)on3)c2C)c(C)c1	none
COc1ccccc1NC(=O)C1(C)Cc2ccccc2C(=O)O1 (stereo not drawn)	Hsp90 Hop PPI inconclusive
CN(c1ccccc1C(=O)N1CCOCC1)S(C)(=O)=O	none
O=C(CN1C(=O)c2ccccc2C1=O)NCC1COc2ccccc2O1 (stereo not drawn)	none
Cc1ccccc1Cn1nc(C)c(NC(=O)c2cc3nc(-c4ccco4)cc(C(F)(F)F)n3n2)c1C	Tau fil binding 7.94µM, 15-hLO inh inconclusive
Cn1c(=O)c2c(nc(CN3CCN(Cc4ccccc4)CC3)n2CCN2CCOCC2)n(C)c1=O	none
Cc1ccc2c(c1)N(C(=O)CSc1nncn1C)C(C)(C)c1ssc(=S)c1-2	Hsp90 Hop PPI inconclusive, Tau fil binding 15.8µM, 15-hLO inh inconclusive, ERK AVP inh inconclusive
CN1CCN(CC(=O)N2c3ccccc3C(=O)Nc3cccnc32)CC1	none
COc1ccc(N2Cc3cccc(C(=O)NC(C)CCc4ccco4)c3C2=O)cc1 (stereo not drawn)	15-hLO inh 20µM
OCCN1CCN(CCCN2c3ccccc3Sc3ccc(Cl)cc32)CC1	ERK AVP inh inconclusive
COc1ccccc1CNc1cc(-c2ccc(C(=O)N(C)C)cc2)ncn1	none
Cc1nc2cnc(N(C)C)nc2n(C)c1=O	ERK AVP inh 16µM
Cc1ccc(NCc2nc3ccccc3n2C)cc1	15-hLO inh 15.8µM
O=C(Nc1cccc2nsnc12)c1ccc2c(c1)OCCO2	Hsp90 Hop PPI inconclusive
CN1CCc2c(sc3c2c(=O)n(-c2ccccc2)c2nnc(SCc4ccc(F)cc4)n32)C1	Tau fil binding 4µM, 15-hLO inh inconclusive
Cc1onc(-c2ccccc2Cl)c1C(=O)OCC(=O)N1CCCc2ccccc21	15-hLO inh 20µM
